Laboratory results: PubChem BioAssay (Tox21)
Several values for one entry are separate records, joined by “and”; a condition that tells them apart may be missing. Equal entries are not always repeated. Records with an inconclusive call do not appear. The source holds several records for some structures; these can differ, active in one and inactive in another. Activity calls are given as the source filed them. Unless noted, calls follow the shape of the full dose curve.

Assays:
[1] = Nuclear factor erythroid 2-related factor 2/antioxidant responsive element (Nrf2/ARE) small molecule agonists: qHTS cell viability counter screen in human keratinocytes (AID 1919968; active = well fitted curve in the direction sought with a large enough effect in the repeat runs; an effect the other way counts as inactive or inconclusive; also: nearly all actives have a fitted effect of over 55% in size)
Method in brief: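 Stably transfected HaCaT (KeratinoSens), 1,500/well. Test agents in DMSO were applied for 23 h, 37 C/5% CO2. CellTiter-Fluor was incubated 1 h before the fluorescence read.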

[2] = target: KiSS-1 receptor (Homo sapiens) (UniProt Q969F8); assay: Human kisspeptin (KISS1R) small molecule agonists, calcium flux assay in KISS1R-HEK293 cells (AID 1920064; active = well fitted curve in the direction sought with a large enough effect in the repeat runs; an effect the other way counts as inactive or inconclusive)
Chain of KiSS-1 receptor (Homo sapiens) (Q969F8 whole entry, looked up): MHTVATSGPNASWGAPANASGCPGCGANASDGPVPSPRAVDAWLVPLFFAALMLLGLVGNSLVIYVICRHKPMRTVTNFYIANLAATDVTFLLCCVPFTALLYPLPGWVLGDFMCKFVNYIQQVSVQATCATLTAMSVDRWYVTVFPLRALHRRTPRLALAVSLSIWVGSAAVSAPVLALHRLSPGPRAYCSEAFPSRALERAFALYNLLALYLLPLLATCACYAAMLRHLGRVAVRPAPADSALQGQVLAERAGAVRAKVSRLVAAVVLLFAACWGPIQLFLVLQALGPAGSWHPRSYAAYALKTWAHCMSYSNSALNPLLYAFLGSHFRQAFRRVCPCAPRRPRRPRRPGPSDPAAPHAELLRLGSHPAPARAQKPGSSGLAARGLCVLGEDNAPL
Method in brief: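 After overnight (18 h) culture at 37 C/5% CO2, human KISS1R-HEK293 cells received calcium dye for 1 h, then test compound; emission at 540 nm (excitation 480 nm) was tracked for 3 min.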

[3] = G protein-coupled receptor (GPCR) small molecule agonists, calcium flux assay: HEK293 wild type cell line counter screen (AID 1920065)
Method in brief: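 Following 18 h incubation at 37 C/5% CO2, plates got calcium dye for 1 h; compounds, ATP or DMSO were then pinned in and fluorescence followed kinetically (480/540 nm).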

[4] = p53 small molecule agonists, cell-based qHTS assay with human liver microsomes (AID 1963577)
Method in brief: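 Fluorescence of the beta-lactamase reporter in p53RE-bla cells, detected with LiveBLAzer substrate (2 h, room temperature, dark), served as the read-out after 16 h compound exposure at 37 C with human liver microsomes and NADPH, each 0.5 mg/mL final.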

[5] = p53 small molecule agonists, cell-based qHTS assay with rat liver microsomes (AID 1963578)
Method in brief: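 Cells carrying a p53 response element–beta-lactamase reporter were plated and rested 5 h, then dosed with compound in DMSO plus rat liver microsomes and NADPH, each at 0.5 mg/mL final. After 16 h at 37 C, LiveBLAzer substrate was added for 2 h.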

[6] = p53 small molecule agonists, cell-based qHTS assay with human liver microsomes: qHTS cell viability counter screen (AID 1963579); also: nearly all actives have a fitted effect of over 45% in size
Method in brief: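 Cytotoxicity counter screen: p53RE-bla, 4,000 cells/well; 5 h settle, 37 C/5% CO2; cpd + HLM 0.5 mg/mL + NADPH 0.5 mg/mL (final); 16 h, 37 C; CellTiter-Glo, 30 min RT, luminescence.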

[7] = p53 small molecule agonists, cell-based qHTS assay with rat liver microsomes: qHTS cell viability counter screen (AID 1963580); also: nearly all actives have a fitted effect of over 45% in size
Method in brief: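 Cytotoxicity counter screen: intracellular ATP read by CellTiter-Glo luminescence in the p53 reporter wells. HCT-116 p53RE-bla cells were treated for 16 h at 37 C alongside rat liver microsomes and NADPH, each 0.5 mg/mL final.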

[8] = p53 small molecule agonists, cell-based qHTS assay: qHTS cell viability counter screen (AID 1963581); also: nearly all actives have a fitted effect of over 45% in size
Method in brief: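 qHTS counter screen: 16 h compound exposure at 37 C of p53RE-bla HCT-116 cells (4,000 per well, seeded 5 h prior), cell viability by ATP luminescence.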

[9] = p53 small molecule agonists, cell-based qHTS assay (AID 1963582; active = well fitted activation curve with a large enough effect in the signal ratio in the repeat runs, not every such curve was filed as active; the % refers to the signal ratio)
Method in brief: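 Measured: fluorescence from cleaved LiveBLAzer substrate. System: p53RE-bla cells, 16 h compound treatment at 37 C, 2 h substrate step at room temperature.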

[10] = target: 5-hydroxytryptamine receptor 2A (Homo sapiens) (UniProt P28223); assay: 5-hydroxytryptamine receptor 2A (HTR2A) small molecule antagonists, cell-based qHTS assay (AID 1963586); also: nearly all actives have a fitted effect of over 45% in size
Chain of 5-hydroxytryptamine receptor 2A (Homo sapiens) (P28223 whole entry, looked up): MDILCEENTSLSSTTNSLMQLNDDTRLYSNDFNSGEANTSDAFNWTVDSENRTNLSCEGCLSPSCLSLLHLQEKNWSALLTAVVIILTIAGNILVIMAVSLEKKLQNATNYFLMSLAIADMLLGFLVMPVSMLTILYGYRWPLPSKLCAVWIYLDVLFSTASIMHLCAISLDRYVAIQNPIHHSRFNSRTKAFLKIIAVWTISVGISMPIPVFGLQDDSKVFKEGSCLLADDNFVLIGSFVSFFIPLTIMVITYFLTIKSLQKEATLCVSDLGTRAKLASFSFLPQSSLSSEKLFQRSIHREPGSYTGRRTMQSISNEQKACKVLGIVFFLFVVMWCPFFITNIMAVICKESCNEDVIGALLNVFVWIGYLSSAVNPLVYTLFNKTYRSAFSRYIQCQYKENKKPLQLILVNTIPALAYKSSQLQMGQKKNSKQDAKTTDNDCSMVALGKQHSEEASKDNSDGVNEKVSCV
Method in brief: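 CHO cells stably expressing human HTR2A were plated for 18 h at 37 C, then loaded with calcium dye for 1 h. Compounds were preincubated 5 min at room temperature before DOI (4 nM solution) was added. Kinetic fluorescence was read for 3 min.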

[11] = target: 5-hydroxytryptamine receptor 2A (Homo sapiens) (UniProt P28223); assay: 5-hydroxytryptamine receptor 2A (HTR2A) small molecule agonists, cell-based qHTS assay (AID 1963587); also: nearly all actives have a fitted effect of over 30% in size; also: potency is read from the fitted curve at half-maximal effect
Method in brief: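 Kinetic calcium-flux fluorescence (2 min, 1 sec intervals) after compound addition in agonist mode. HTR2A-CHO cells were cultured 18 h, then dye-loaded 1 h at 37 C.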

[12] = target: Muscarinic acetylcholine receptor M1 (Homo sapiens) (UniProt P11229); assay: Cholinergic receptor muscarinic 1 (CHRM1) small molecule antagonists, cell-based qHTS assay (AID 1963588); also: nearly all actives have a fitted effect of over 40% in size
Chain of Muscarinic acetylcholine receptor M1 (Homo sapiens) (P11229 whole entry, looked up): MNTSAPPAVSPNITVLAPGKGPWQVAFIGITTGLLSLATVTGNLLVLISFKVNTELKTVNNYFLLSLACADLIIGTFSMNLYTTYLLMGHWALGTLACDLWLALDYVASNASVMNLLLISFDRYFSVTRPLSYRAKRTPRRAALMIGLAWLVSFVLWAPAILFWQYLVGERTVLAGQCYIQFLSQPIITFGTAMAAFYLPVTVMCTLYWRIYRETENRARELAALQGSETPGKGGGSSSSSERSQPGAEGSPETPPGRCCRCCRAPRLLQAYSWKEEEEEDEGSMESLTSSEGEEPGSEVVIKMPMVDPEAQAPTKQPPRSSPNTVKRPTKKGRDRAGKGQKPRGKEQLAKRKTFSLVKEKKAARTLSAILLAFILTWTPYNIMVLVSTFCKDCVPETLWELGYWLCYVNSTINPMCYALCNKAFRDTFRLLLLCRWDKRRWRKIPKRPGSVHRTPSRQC
Method in brief: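 Compounds were tested at 15 concentrations in three independent runs. Dye-loaded CHRM1-CHO cells were exposed 5 min at room temperature before stimulation by acetylcholine added at 50nM. Intracellular calcium was read kinetically on FDSS for 3 min.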

[13] = target: Muscarinic acetylcholine receptor M1 (Homo sapiens) (UniProt P11229); assay: Cholinergic receptor muscarinic 1 (CHRM1) small molecule agonists, cell-based qHTS assay (AID 1963589); also: nearly all actives have a fitted effect of over 35% in size; also: potency is read from the fitted curve at half-maximal effect
Method in brief: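 Kinetic fluorescence (1 s intervals) of calcium-sensitive dye in human M1 CHO cells after compound addition; cells pre-incubated 18 h at 37 C/5% CO2 and dye-loaded 1 h.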

[14] = cAMP Responsive Elements (CRE) small molecule agonists, cell-based qHTS assay (AID 1963590)
Method in brief: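 Test agents in DMSO were incubated 3 h at 37 C/5% CO2 with CRE-bla HEK 293T cells seeded 18 h earlier; LiveBLAzer B/G FRET substrate was added and read after 2 h at room temperature.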

[15] = cAMP Responsive Elements (CRE) small molecule antagonists, cell-based qHTS assay (AID 1963591; active = well fitted inhibition curve with a large enough effect in the signal ratio in the repeat runs, not every such curve was filed as active; the % refers to the signal ratio)
Method in brief: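 Reporter line CRE-bla HEK 293T in dialyzed-FBS DMEM; cells preincubated 18 h, treated 3 h with compound plus NKH477 (0.25 uM final); LiveBLAzer FRET, 2 h RT.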

[16] = target: Beta-2 adrenergic receptor (Homo sapiens) (UniProt P07550); assay: Adrenergic beta2 receptor (ADRB2) small molecule antagonists, cell-based qHTS assay (AID 1963592); also: series mostly up to about 92 µM; nearly all actives have a fitted effect of over 50% in size
Chain of Beta-2 adrenergic receptor (Homo sapiens) (P07550 whole entry, looked up): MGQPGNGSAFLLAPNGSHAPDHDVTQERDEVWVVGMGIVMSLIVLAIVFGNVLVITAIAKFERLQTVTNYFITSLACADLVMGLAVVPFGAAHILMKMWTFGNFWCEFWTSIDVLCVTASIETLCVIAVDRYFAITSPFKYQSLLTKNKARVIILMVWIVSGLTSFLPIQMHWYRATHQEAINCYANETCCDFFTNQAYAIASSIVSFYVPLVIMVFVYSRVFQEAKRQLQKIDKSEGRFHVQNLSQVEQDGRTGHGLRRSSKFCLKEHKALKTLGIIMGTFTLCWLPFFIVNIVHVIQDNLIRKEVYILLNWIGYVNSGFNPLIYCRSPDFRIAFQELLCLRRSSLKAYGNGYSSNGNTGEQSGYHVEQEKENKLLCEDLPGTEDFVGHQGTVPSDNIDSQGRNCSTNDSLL
Method in brief: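 Assay format: CHO-ADRB2 cells, 18-20hr seeding at 37C/5% CO2, then compound plus 1nM isoproterenol agonist mix for 0.5hr RT. Homogeneous time-resolved fluorescence cAMP detection after 1hr, expressed as 665/615 nm ratio.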

[17] = target: Beta-2 adrenergic receptor (Homo sapiens) (UniProt P07550); assay: Adrenergic beta2 receptor (ADRB2) small molecule agonists, cell-based qHTS assay (AID 1963593);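 also: CHO cells stably overexpressing human ADRB2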
Method in brief: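 CHO cells stably over-expressing ADRB2 were plated overnight at 37C, then dosed with compounds plus a stimulation mix containing 100uM IBMX and 25uM Ro-20-1724 for 0.5hr at room temperature. cAMP was measured by HTRF competition, 1hr.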

[18] = target: D(2) dopamine receptor (Homo sapiens) (UniProt P14416); assay: Dopamine D2 receptor (DRD2) small molecule agonists, cell-based qHTS assay (AID 1963594); also: nearly all actives have a fitted effect of over 35% in size
Chain of D(2) dopamine receptor (Homo sapiens) (P14416 whole entry, looked up): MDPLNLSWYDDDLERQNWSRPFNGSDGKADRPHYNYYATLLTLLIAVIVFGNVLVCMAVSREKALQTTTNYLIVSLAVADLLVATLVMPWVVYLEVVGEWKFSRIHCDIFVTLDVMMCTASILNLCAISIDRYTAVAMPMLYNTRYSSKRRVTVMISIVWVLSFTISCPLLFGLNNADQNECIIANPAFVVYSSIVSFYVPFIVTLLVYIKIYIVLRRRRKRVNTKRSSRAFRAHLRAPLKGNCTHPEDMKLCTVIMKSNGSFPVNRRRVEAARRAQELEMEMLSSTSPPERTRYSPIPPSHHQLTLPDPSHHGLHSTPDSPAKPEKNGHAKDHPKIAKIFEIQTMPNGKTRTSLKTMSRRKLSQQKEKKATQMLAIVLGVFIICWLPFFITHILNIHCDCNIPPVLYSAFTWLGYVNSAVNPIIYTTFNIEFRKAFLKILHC
Method in brief: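 cAMP accumulation in DRD2-HEK293 cells measured by HTRF after 1 h detection; compounds added 10 min before NKH477 (200nM […]) forskolin-analogue stimulation, 30 min at room temperature, with Ro20-1724 present at 0.1 mM final.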

[19] = target: D(2) dopamine receptor (Homo sapiens) (UniProt P14416); assay: Dopamine D2 receptor (DRD2) small molecule antagonists, cell-based qHTS assay (AID 1963595; active = well fitted inhibition curve with a large enough effect in the signal ratio in the repeat runs, with a control signal flat; the % refers to the signal ratio)
Method in brief: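 HEK293 cells stably expressing DRD2, preincubated with 0.1 mM Ro20-1724 and compounds 10 min, were stimulated with 200 nM NKH477 plus 12 nM quinpirole for 30 min at room temperature; cAMP measured by HTRF (665/620 nm).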

[20] = Nuclear factor erythroid 2-related factor 2/antioxidant responsive element (Nrf2/ARE) small molecule agonists: luciferase reporter gene qHTS assay in human keratinocytes (AID 1919969); also: nearly all actives have a fitted effect of over 35% in size; also: potency is read from the fitted curve at half-maximal effect

Measured: Potency

OCCCC1CCCCC1
inactive: [1] | [2] | [3] | [4] | [5] | [6] | [7] | [8] | [9] | [10] | [11] | [12] | [13] | [14] | [15] | [16] | [17] | [18] | [19]

CCOC(=O)c1ccccc1C
inactive: [1] | [2] | [3] | [4] | [5] | [6] | [7] | [8] | [9] | [10] | [11] | [12] | [13] | [14] | [15] | [16] | [17] | [18] | [19]

CCC(C)C(=O)OCCc1ccccc1 (stereo unspecified)
inactive: [1] | [20] | [3] | [4] | [5] | [6] | [7] | [8] | [9] | [11] | [12] | [13] | [14] | [15] | [16] | [17] | [18] | [19]

Cc1cccc(N(C)C)c1
inactive: [1] | [2] | [3] | [4] | [5] | [6] | [7] | [8] | [9] | [10] | [11] | [12] | [13] | [14] | [15] | [16] | [17] | [18] | [19]

CC(C)CCOCCC(C)C
inactive: [1] | [2] | [3] | [4] | [5] | [6] | [7] | [8] | [9] | [10] | [11] | [12] | [13] | [14] | [15] | [16] | [17] | [18]

CCOc1ccc2c(c1)C(C)=CC(C)(C)N2
inactive: [1] | [3] | [4] | [6] | [7] | [8] | [9] | [12] | [14] | [18]
54.7 µM (active) and inactive: [11] | [13]
active: [20] 68.2 µM and 68.6 µM
